D1 agonist: Allosteric Agonists of the Human D1 Dopamine Receptor: qHTS; actives 1% (n = 360,000); D(1A) dopamine receptor (Homo sapiens), P21728; activation, % at 2 µM; HEK293 T-REx D1 cells, calcium flux, agonist mode; in the data active = activation above about 30%
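Inducible HEK293 T-REx D1 cells, force-coupled to calcium signalling, were plated at 4000 cells/well with tetracycline and held overnight at 30 C. After no-wash calcium dye loading, compound-evoked calcium rise over 180 s flagged agonists.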
D1 antagonist: Antagonist of Human D 1 Dopamine Receptor: qHTS; activity change, negative = inhibition, % at 10 µM; actives 3.2% (n = 360,000); HEK293 TREx D1 cells, calcium flux, dopamine EC80; active compounds read low; D(1A) dopamine receptor (Homo sapiens), P21728; in the data active = activity change below about -30%
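Tetracycline-induced HEK293 T-REx cells with force-coupled D1 receptor were loaded with a no-wash calcium dye. Compound was added after a 10 s baseline and read kinetically for 180 s; EC80 dopamine was then added and calcium flux followed another 180 s.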
DRD3 antagonist: qHTS of D3 Dopamine Receptor Antagonist: qHTS | D(3) dopamine receptor (Homo sapiens), P35462 | D3R cells, DiscoveRx beta-arrestin luminescence, antagonist mode; active compounds read low | max response, negative = inhibition, % | actives 2.5% (n = 360,000) | AID 652054, 2013; in the data active = max response below about -50%; inconclusive = no clear call, values can overlap the other calls
Target sequence (P35462 whole entry, looked up): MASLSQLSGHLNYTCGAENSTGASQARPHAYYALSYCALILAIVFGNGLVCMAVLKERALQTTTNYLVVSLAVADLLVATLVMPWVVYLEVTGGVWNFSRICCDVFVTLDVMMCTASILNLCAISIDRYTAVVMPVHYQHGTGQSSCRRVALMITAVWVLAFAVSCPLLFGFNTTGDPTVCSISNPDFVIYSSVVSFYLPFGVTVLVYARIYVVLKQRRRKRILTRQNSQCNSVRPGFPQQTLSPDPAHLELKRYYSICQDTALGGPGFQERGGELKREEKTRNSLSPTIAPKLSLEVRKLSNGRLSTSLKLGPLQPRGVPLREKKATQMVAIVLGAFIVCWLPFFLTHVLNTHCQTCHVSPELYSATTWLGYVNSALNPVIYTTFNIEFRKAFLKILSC
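Cells plated overnight at 1500 cells/well, then exposed to library compounds with dopamine controls for 90 minutes at 37 degrees C. DiscoveRx reagent added for 30–60 minutes at room temperature; luminescence read, quantitative HTS format.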
D1 PAM: Potentiators of Human D1 Dopamine Receptor: qHTS; HEK293 TREx D1 cells, calcium flux, dopamine EC20 potentiation; actives 0.036% (n = 360,000); D(1A) dopamine receptor (Homo sapiens), P21728; potentiation, % at 10 µM; in the data active = potentiation above about 30%
D3 ag: qHTS of D3 Dopamine Receptor Agonist: qHTS; max activation, %; D3R DiscoveRx beta-arrestin cells, luminescence, 90 min; actives 0.58% (n = 410,000); D(3) dopamine receptor (Homo sapiens), P35462; in the data active = max activation above about 30%
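Agonist-mode cell screen: cells plated at 1500/well and incubated overnight at 37 °C, then exposed to library compounds for 90 min at 37 °C. Detection reagent was added for 30–60 min at room temperature, and luminescence was read.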
A number is an active result; – = inactive; ? = inconclusive; · = no result given. In the library only some 6% were active in any assay of this set; here they are far more common.

SMILES | D1 agonist | D1 antagonist | DRD3 antagonist | D1 PAM | D3 ag
CCOC(=O)N1CCc2c(sc3c2c(=O)n(-c2ccc(F)cc2)c(=O)n3CC(=O)c2ccccc2)C1 | – | – | · | – | –
Cc1cc(C)c2nc(C)cc(Nc3cccc(C(=O)O)c3)c2c1 | – | – | · | – | –
COC(=O)c1[nH]c2ccccc2c1NC(=O)CN1CCCCCC1 | – | – | -53 | – | –
Cc1ccc(CN(C)C(=O)COC(=O)CSc2ccc([N+](=O)[O-])cc2)cc1 | – | – | – | – | –
CCc1ccc(/C=C2/Sc3ccccc3N(CC(=O)NCCCN3CCOCC3)C2=O)cc1 | – | -52 | – | – | –
CCN(CC)C(=O)Cn1c(=O)n(CCCCCC(=O)NCc2ccccc2Cl)c(=O)c2sccc21 | – | – | · | – | –
COc1ccc(Nc2nc(-c3ccccc3)nc3ccccc23)c(OC)c1 | – | – | – | – | –
CN(CC(=O)Nc1ccc(Cl)cc1)C(=O)CCc1ccccc1 | – | – | – | – | –
CCN1CCN(C(=S)c2ccc(SC)cc2)CC1 | – | – | -85 | – | –
O=c1cc(/N=C/c2coc3c(ccc4ccccc43)c2=O)[nH]c(=S)[nH]1 | – | -31 | – | – | –
CC(C)(C)C1CCc2nc(NC(=O)COc3ccc(F)cc3)sc2C1 (configuration not stated) | – | – | · | – | –
CCCCN(C(=O)c1ccccc1Cl)C(CC(C)C)c1nc2ccccc2[nH]1 (configuration not stated) | · | · | – | · | 48.4
O=S(=O)(NCc1ccccc1)c1ccc(S(=O)(=O)N(Cc2ccccn2)Cc2ccco2)cc1 | – | -34 | – | – | –
COc1ccccc1N1CCN(C2CCCN(C(=O)c3cccc(-c4ccco4)c3)C2)CC1 (configuration not stated) | – | – | -66 | – | –
C/C(=N\Nc1ccc(C(=O)O)cc1)c1ccc(Br)cc1 | – | – | – | – | –
CC(C)(C)OC(=O)N1CCC(c2c(C(=O)Nc3ccc4c(c3)OCCO4)cnn2-c2ccc(F)cc2F)CC1 | – | -35 | · | – | –
CC(=O)N1CCCc2cc(S(=O)(=O)N(C)CC(=O)Nc3ccccc3)ccc21 | · | · | – | · | –
Cc1ccc(CN2CCN(CC(C)C)C(CCO)C2)s1 (configuration not stated) | – | – | – | – | –
CC(NC(=O)C1CC1)C(c1cccs1)N1CCN(c2ccccc2)CC1 (configuration not stated) | – | – | – | – | –
CC1CCN(c2nc3ccccc3nc2SCC(=O)Nc2ccccc2C(C)C)CC1 | – | – | · | – | –
CC(Oc1ccc(Cl)cc1)C(=O)Nc1ccc(S(=O)(=O)N2CCOCC2)cc1 (configuration not stated) | 46.5 | – | – | – | –
Cc1snc(S(=O)(=O)/C(C#N)=N\Nc2ccccc2)c1C#N | – | – | – | – | –
O=c1c2c3c(sc2n(Cc2cc(=O)n4ccccc4n2)c(=O)n1-c1ccc(Cl)cc1)CCC3 | – | – | · | – | –
CSc1cccc(NC(=O)C2CCCN(C(=O)c3cnn(-c4ccc(F)cc4)c3-n3cccc3)C2)c1 (configuration not stated) | – | – | · | – | –
COc1ccc(Br)cc1CNC(=O)Cn1nc(C)n2c(cc3cc(F)ccc32)c1=O | – | – | · | – | –
SMILES | D1 agonist | D1 antagonist | DRD3 antagonist | D1 PAM | D3 ag
CN(Cc1ccc(C#CCCO)cc1)CC1CCCN(CCc2ccc(Cl)cc2)C1 (configuration not stated) | – | -38.1 | – | – | –
CCOC(=O)CN1C(=O)C(Sc2n[nH]c(-c3ccc(C)cc3)n2)CCc2ccccc21 (configuration not stated) | – | -66 | – | – | –
Cc1nc2ccc(S(=O)(=O)N3CCN(S(=O)(=O)c4c(F)cccc4F)CC3)cc2s1 | – | – | · | – | ·
Cc1nc2c(-c3ccccc3)c(C)nn2c(C)c1CCC(=O)NCc1ccco1 | – | -43 | – | – | –
O=C(NCCOc1ccccc1)c1cc(C(=O)NCCOc2ccccc2)cc([N+](=O)[O-])c1 | – | -39.8 | – | – | –
CCN1C(=O)[C@H]2[C@@H](c3ccc(-c4cc(C(C)=O)cs4)cc3)N3CCC[C@@]3(C(=O)OC)[C@H]2C1=O | – | -31.1 | – | – | –

Source: PubChem
